Among the test systems are SK-MEL-2 melanoma; EKVX NSCLC; SN12C renal; UO-31 renal; TK-10 renal; ACHN renal; A498 renal; CCRF-CEM leukemia; MOLT-4 leukemia; SR leukemia; RPMI-8226 leukemia; OVCAR-8 ovarian; OVCAR-5 ovarian; OVCAR-4 ovarian; SK-OV-3 ovarian; IGROV1 ovarian; OVCAR-3 ovarian; HS 578T breast; NCI/ADR-RES ovarian; CAKI-1 renal.
Holding throughout (experiment): NCI-60 one-dose screen, 48 h (100 = growth as untreated, 0 = no growth, -100 = all killed)
Settings in all cases: 10 µM

SMILES strings stand for the structures. This is part of a sample that, as a whole, favours compounds with a hit. Of some 83,000 tested, about 20% had one in any assay.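 Percent growth is the endpoint: 0 to 100 indicates growth inhibition (40 means 60% inhibition), 0 means no net growth, and negative values indicate cell death.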 Values without a mark were called inactive. Calls of active or inactive are those of the source. Rule for the calls: active = growth percent below 10; inactive = the rest.

With `CN(C)CCCOc1ccc(OCCCN(C)C)c2c1C(=O)c1ccccc1C2=O`, the growth is -53.4% (active) in the assay with SK-MEL-2 melanoma; 13.6% with EKVX NSCLC; 6.55% (active) with SN12C renal; 62.7% with UO-31 renal; -6.02% (active) in the assay with TK-10 renal; 10.8% in the assay on ACHN renal. Also, the growth in the assay on A498 renal is -31.9% (active); in the assay on CCRF-CEM leukemia it was 2.78% (active); in the assay with MOLT-4 leukemia, 5.64% (active); in the assay on SR leukemia, 2.73% (active); with RPMI-8226 leukemia, -20.6% (active); in the assay on OVCAR-8 ovarian it was 7.14% (active). In addition, the growth with OVCAR-5 ovarian is 8.93% (active); in the assay on OVCAR-4 ovarian it was 2.16% (active); with SK-OV-3 ovarian it was 13.8%; in the assay with IGROV1 ovarian it was 3.65% (active); in the assay on OVCAR-3 ovarian, 3.4% (active); with HS 578T breast, 23%. In addition, the growth with NCI/ADR-RES ovarian is 96.1%.
With `CC(CN(C)C)Oc1ccccc1NC1=C(Cl)C(=O)C(Nc2ccccc2OC(C)CN(C)C)=C(Cl)C1=O` (configuration not stated), the growth with SK-MEL-2 melanoma was -61.2% (active); in the assay on EKVX NSCLC it was -71.7% (active); in the assay with SN12C renal it was -96% (active); with UO-31 renal it was -99.9% (active); in the assay with TK-10 renal, -97.8% (active); with ACHN renal it was -98.4% (active). For the same compound, the growth was 26.4% in the assay on A498 renal; -1.98% (active) in the assay with CCRF-CEM leukemia; -30.8% (active) with MOLT-4 leukemia; -9.43% (active) with SR leukemia; -34.5% (active) in the assay on RPMI-8226 leukemia; -85.3% (active) in the assay on OVCAR-8 ovarian. Further, the growth with OVCAR-5 ovarian was -72.2% (active); in the assay with OVCAR-4 ovarian, -97.6% (active); with SK-OV-3 ovarian it was 58.9%; in the assay with IGROV1 ovarian it was -76.4% (active); in the assay on OVCAR-3 ovarian, -96.2% (active); with HS 578T breast it was 3.54% (active). For the same compound, in the assay with NCI/ADR-RES ovarian, the growth is -24.5% (active).
As to `CCOC(=O)c1sc2ncnc(Nc3ccc(NC(=O)Nc4ccc(Cl)cc4)cc3)c2c1C`, the growth in the assay with SK-MEL-2 melanoma was 87.2%; in the assay on EKVX NSCLC, 74.4%; with SN12C renal, 60.5%; in the assay on UO-31 renal, 54.9%; in the assay with TK-10 renal, 89.4%; in the assay on ACHN renal, 64.4%. For the same compound, the growth in the assay with CAKI-1 renal was 83.9%; in the assay with MOLT-4 leukemia it was 66.3%; with SR leukemia, 44.3%; in the assay on OVCAR-8 ovarian, 38.7%; in the assay with OVCAR-5 ovarian, 99.2%; with OVCAR-4 ovarian, 53.4%. Also, the growth in the assay on SK-OV-3 ovarian is 74.6%; in the assay with IGROV1 ovarian, 92.3%; in the assay on OVCAR-3 ovarian, 62.9%; in the assay with HS 578T breast, 41.4%; with NCI/ADR-RES ovarian, 37.2%.
Turning to `CCOC(=O)c1cc(C(=O)c2cc(OC)c(OC)c(OC)c2)n2ncc3ccccc3c12`, the growth with SK-MEL-2 melanoma was 78.5%; with EKVX NSCLC, 94.5%; in the assay with SN12C renal, 101%; in the assay with UO-31 renal it was 75.6%; in the assay on TK-10 renal, 97.3%; with ACHN renal it was 78.7%. In addition, the growth is 73.6% in the assay on A498 renal; 70.1% with CCRF-CEM leukemia; 62% in the assay with MOLT-4 leukemia; 23.1% in the assay with SR leukemia; 81.9% with RPMI-8226 leukemia; 78.5% with OVCAR-8 ovarian. Also, the growth was 99.3% in the assay on OVCAR-5 ovarian; 83.8% in the assay on OVCAR-4 ovarian; 83.4% in the assay with SK-OV-3 ovarian; 75.9% in the assay on IGROV1 ovarian; 47% with OVCAR-3 ovarian; 85.5% in the assay with HS 578T breast. The growth with NCI/ADR-RES ovarian is 63.6%.
`Cc1ccc(Cl)cc1NC(=O)CCl`: the growth in the assay on SK-MEL-2 melanoma was 86.9%; with EKVX NSCLC, 119%; with SN12C renal, 84%; in the assay on UO-31 renal, 91.3%; with TK-10 renal, 96%; with ACHN renal, 104%. Besides, the growth is 105% with A498 renal; 28.4% with CCRF-CEM leukemia; 32% in the assay with MOLT-4 leukemia; 43.2% in the assay on SR leukemia; 43.8% in the assay on RPMI-8226 leukemia; 88% in the assay on OVCAR-8 ovarian. In addition, the growth with OVCAR-5 ovarian was 136%; in the assay with OVCAR-4 ovarian, 76.9%; with SK-OV-3 ovarian, 93.5%; with IGROV1 ovarian, 64.4%; with OVCAR-3 ovarian it was 99%; in the assay on HS 578T breast, 94.2%. The growth with NCI/ADR-RES ovarian is 102%.
Consider `Clc1nc2ccccc2cc1Cn1nnc(Cc2ccccc2)n1`, for which the growth in the assay with SK-MEL-2 melanoma is 58.8%; in the assay on EKVX NSCLC it was 36.1%; in the assay with SN12C renal it was 70.3%; in the assay on UO-31 renal it was -81% (active); in the assay on TK-10 renal it was 60.9%; in the assay with ACHN renal, 52.2%. Moreover, the growth in the assay on CAKI-1 renal is 40.5%; with MOLT-4 leukemia, 43.1%; in the assay on SR leukemia it was 37%; in the assay on OVCAR-8 ovarian it was 71.6%; in the assay on OVCAR-5 ovarian it was 104%; with OVCAR-4 ovarian, 29.7%. The growth in the assay with SK-OV-3 ovarian is 57.4%; in the assay with IGROV1 ovarian, 50.9%; in the assay with OVCAR-3 ovarian it was 59.5%; with HS 578T breast, 76.6%; with NCI/ADR-RES ovarian, 52.1%.
For the compound `C/C=C/CSC(C)(C)C(=O)NC`, the growth with SK-MEL-2 melanoma was 109%; in the assay with EKVX NSCLC it was 99.8%; in the assay with SN12C renal, 106%; in the assay with UO-31 renal, 93.8%; in the assay with TK-10 renal, 103%; in the assay with ACHN renal, 108%. For the same compound, the growth in the assay on A498 renal is 103%; with CCRF-CEM leukemia, 98.5%; in the assay on MOLT-4 leukemia, 102%; in the assay on SR leukemia, 109%; with RPMI-8226 leukemia, 99.8%; with OVCAR-8 ovarian it was 98.4%. Moreover, the growth was 113% in the assay with OVCAR-5 ovarian; 117% with OVCAR-4 ovarian; 95.6% in the assay with SK-OV-3 ovarian; 115% with IGROV1 ovarian; 108% in the assay with OVCAR-3 ovarian; 99.5% with HS 578T breast.
`CCOC(=O)c1cc(C(=O)c2ccc(F)cc2F)n2ccccc12`: the growth with SK-MEL-2 melanoma was 91.2%; in the assay with EKVX NSCLC, 99.7%; in the assay with SN12C renal, 95.9%; in the assay with UO-31 renal, 72.3%; with TK-10 renal, 115%; in the assay with ACHN renal, 97.1%. For the same compound, the growth is 87.9% in the assay on A498 renal; 84.7% in the assay on CCRF-CEM leukemia; 87% in the assay with MOLT-4 leukemia; 73% in the assay on SR leukemia; 77.6% in the assay with RPMI-8226 leukemia; 88% in the assay on OVCAR-8 ovarian. Further, the growth is 99.7% in the assay with OVCAR-5 ovarian; 97.8% in the assay on OVCAR-4 ovarian; 88.7% in the assay on SK-OV-3 ovarian; 82.3% in the assay on IGROV1 ovarian; 103% with OVCAR-3 ovarian; 93.2% in the assay with HS 578T breast. In addition, the growth with NCI/ADR-RES ovarian is 88.5%.

These data come from PubChem BioAssay (NCI).
